Results from PubChem BioAssay AID1117319 (Southern Research Institute, 2015).
Where “and” joins values, the source holds several entries; their conditions need not be identical. Identical values can stand only once. About 1,500 (0.58%) of roughly 260,000 compounds were called active. Not shown: some 5% with an inconclusive outcome.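 Rule for the calls: active = inhibition above a set limit at one or more doses, reproduced on every date tested; inconclusive = results disagree between test dates, or hit never tested in dose response; inactive = the rest.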 Only a sample is shown. Potency and affinity values are given separately.

target: Virion infectivity factor (Human immunodeficiency virus type 1 group M subtype B (isolate BH10)) + Virion infectivity factor (Human immunodeficiency virus type 1 group M subtype B (isolate BRU/LAI)) + Virion infectivity factor (Human immunodeficiency virus type 1 group M subtype B (isolate PCV12)) + Virion infectivity factor (Human immunodeficiency virus type 1 group M subtype B (isolate HXB2)) + DNA dC->dU-editing enzyme APOBEC-3G (Homo sapiens) (UniProt P69720+P69721+P69722+P69723+Q9HC16); experiment: inhibitors of Vif binding to APOBEC3G peptide, primary screen, biochemical, TR-FRET, GST-Vif 1-94, biotin-A3G peptide, dose response retest (AID 1117319); conditions: stronger effect = higher value;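 note: Vif residues 1-94 fused to GST binding biotinylated APOBEC3G peptide 110-148; 0% = full assay without inhibitor and 100% = GST in place of GST-Vif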

inhibition, inactive:
CCN(CC(=O)NCc1cccs1)C(=O)c1ccc(S(=O)(=O)Nc2ccccc2Cl)cc1 1.56%
CC(=O)Nc1cccc(NC(=O)COc2ccccc2C)c1 -7.35%
Cc1noc(C)c1COc1cccc(C(=O)N(C)Cc2cccs2)c1 -1.46%
COc1ccc2c(c1O)C(=O)c1ccccc1C2=O 23.1%
CC1(C)CC(=O)C(N=Nc2ccc(OC(F)F)cc2)=C(O)C1 12.4%
Cc1cccc(NC(=O)c2ccc(C)c(S(=O)(=O)N3CCCCC3)c2)n1 2.93%
Cc1ccccc1NC(=O)COC(=O)c1cc(=O)c2ccccc2o1 -5.37%
O=Cc1ccc(O)c(O)c1 0.2%
CC(=O)Nc1ccc(N=Cc2ccc(OCc3ccccc3)cc2)cc1 21.2%
NC(N)=N/N=C/c1ccc(OCc2ccccc2)cc1 -2.74%
Oc1ccc(/C=N/N(c2ccccc2)c2ccccc2)cc1O 26.2%
COc1ccc(/C=N/N=C/c2ccc(OC)c(O)c2)cc1O -4.01%
Oc1ccc(/C=N/N=C/c2ccc(O)cc2)cc1 4.98%
Cc1nc(SC(C)C(=O)c2c(N)n(C)c(=O)n(C)c2=O)c2c(C)c(C)sc2n1 (centres undefined) -0.67%
CCOc1ccc(NC(=O)C(C)Sc2nnnn2C)cc1 (centres undefined) 0.56%
COc1cccc(NC(=O)CN(C)C(=O)CN2C(=O)NC(C)(c3ccc4ccccc4c3)C2=O)c1 (centres undefined) 9.34%
Cc1ccc(C)c(NS(=O)(=O)c2ccc(OCC(=O)N3CCCC3)cc2)c1 1.52%
CS(=O)(=O)c1ccc(C(=O)OCC(=O)NC(=O)Cc2ccccc2)cc1 -0.73%
COc1ccc(-n2c(SCC(C)=O)nc3sc(C)c(C)c3c2=O)cc1 -12.1%
CC(C)(C)c1c(Cl)c(O)c(-c2ccccc2)c(=O)n1-c1ccccc1 11.4%
CCN(c1ccccc1)S(=O)(=O)c1ccc2c(c1)N(C(C)=O)CCS2 -1.04%
COc1ccccc1-c1nn(-c2ccccc2)cc1C(=O)NCC(c1ccco1)N1CCCC1 (centres undefined) 1.07%
CCOC(=O)N1CCN(S(=O)(=O)c2ccc(OC)c(Cl)c2Cl)CC1 3.84%
Fc1ccc2c(c1)c1n[nH]c(=S)nc1n2CCc1ccccc1 0.89%
O=C1C=C(Nc2ccccc2)C(=O)c2ccccc21 1.37%
O=C(Nc1ccc2c(c1)C(=O)c1ccccc1-2)c1ccccc1 4.11%
NC(Cc1ccc2nonc2c1)C(=O)O (centres undefined) 17.1%
CC(C)C(=O)NN(C(=O)c1ccccc1)c1ccccc1 -2.08%
O=C(c1ccccc1)N(Nc1ccccc1)c1ccccc1 11.5%
COc1ccc2cc(C#N)c(Nc3cccc(F)c3)nc2c1 -0.27%
S=c1[nH]nc(NC2CCCCC2)s1 2.41%
COc1cc(C2Nc3ccccc3C(=O)N2c2ccccc2OC)ccc1O (centres undefined) -3.51%
CCOc1cc(C2Nc3ccccc3C(=O)N2c2ccccc2)ccc1O (centres undefined) 24.7%
CCCCOC(=O)c1cccc(NC(=O)CCC(=O)O)c1 -3.12%
NC(=O)c1ncc(C(F)(F)F)cc1Oc1cccnc1 -3.05%
CCN(C(=O)COC(=O)CNC(=O)c1ccc2ccccc2c1)C1CCS(=O)(=O)C1 (centres undefined) 11.8%
CCc1ccc(NC(=O)C2CCN(S(C)(=O)=O)CC2)cc1 -4.22%
Cc1ccc(NC(=O)C2CC3CCC2C3)c(Br)c1 (centres undefined) -0.68%
COc1ccc(NC(=O)C(NC(C)=O)C(=O)NCc2ccccc2OC)cc1 (centres undefined) 19.8%
COc1cc2cccc(OC)c(=O)c2c(O)c1OC 4.6%
Oc1cccc2cc3cccc(O)c3c(O)c12 -5.93%
CCOC(=O)c1sc(NC(=O)Nc2ccc(F)cc2)nc1C 24.7%
Nc1ccc(N2CCCCC2)c(Cl)c1 19.8%
Clc1ccccc1CN1CCN(c2ncccn2)CC1 -5.95%
CC1CCC2(CC1)NC(=O)N(CC(=O)NCc1ccc(Cl)cc1)C2=O (centres undefined) -14%
O=C(CNC(=O)c1ccc(Br)cc1)N/N=C/c1ccc[nH]1 -7.5%
Cc1nc2ccccc2n1CC(=O)c1ccccc1 6.29%
Cc1nc2ccccc2c(-c2ccccc2)c1CC(=O)O -8.12%
CCOC(=O)c1cnc2c(cnn2C)c1Cl 6.51%
COc1cc(OC)c(-c2oc3ccccc3c(=O)c2O)c(OC)c1 4.4%
COc1cc(OC)c2c(c1)OC(c1ccc(OC)c(OC)c1)C(O)C2=O (centres undefined) 5.17%
COc1ccc(C(=O)OCCN=C2NS(=O)(=O)c3ccccc32)cc1OC 0.81%
CC12CCCc3c(O)cc(=O)n(c31)-c1ccccc12 (centres undefined) 0.05%
Cn1cccc1/C=C1\SC(=S)N(NC(=O)c2ccccc2O)C1=O 27.8%
O=C(NN1C(=O)/C(=C/C=C/c2ccccc2)SC1=S)c1ccncc1 10.1%
O=C1/C(=C/c2cccs2)SC(=S)N1NS(=O)(=O)c1ccccc1 -2.36%
COc1cc(/C=C2\SC(=S)N(NC(=O)c3ccccc3O)C2=O)ccc1O 5.15%
CC(/C=C1\SC(=S)N(NS(=O)(=O)c2ccccc2)C1=O)=C\c1ccccc1 -6.38%
O=C(NN1C(=O)/C(=C/c2cccs2)SC1=S)c1ccncc1 -1.89%
Cc1c(C(=O)NCc2ccccn2)sc2nc(-c3ccc(F)cc3)cn12 0.67%
Cc1ccc(NC(=O)CC2C(=O)NC3CCCCC3N2C(=O)c2ccc(F)cc2)cc1C (centres undefined) 1.01% and 26.2%
Cc1nn(Cc2cccc(Oc3ccccc3)c2)c(C)c1NC(=O)NC12CC3CC(CC(C3)C1)C2 -5.96%
Clc1ccc(CSc2cc3c(nn2)-c2ccccc2CC3)cc1Cl -6.32%
CC1(C(=O)OCC(=O)Nc2ccccc2Cl)CC1(Cl)Cl (centres undefined) -10.2%
Cc1c(Cl)ccc(S(=O)(=O)NCCN2CCOCC2)c1Cl 6.83%
O=CN1CCN(C2CC(=O)N(c3ccc(Br)cc3)C2=O)CC1 (centres undefined) 22.2%
Cc1ccc(Oc2ccccc2/C=C/C(=O)O)cc1 7.01%
Cc1ccc(NC(=O)c2noc3c2CCC3)cc1C -3.45%
CC(C)(C)C1CCc2onc(C(=O)Nc3ccc(F)cc3F)c2C1 (centres undefined) 2.83%
CC(=O)c1ccc(NC(=O)c2noc3c2CCC3)cc1 -4.79%
COC(=O)c1ccccc1NC(=O)c1noc2c1CCCC2 3.34%
COC(=O)c1ccccc1NC(=O)c1noc2c1CC(C(C)(C)C)CC2 (centres undefined) -0.63%
O=C(Nc1ccccc1C(=O)N1CCOCC1)c1noc2c1CCCC2 -4.02%
COc1ccc(Cl)cc1NC(=O)c1noc2c1CCCC2 -11.1%
COc1cc(NC(=O)c2noc3c2CCCC3)c(OC)cc1Cl 11.1%
CCS(=O)(=O)c1ccc(-c2csc(-c3ccc(Cl)cc3)n2)c(Cl)c1Cl 2.97%
CN(CCCNC(=O)CCCOc1cc(=O)n(C)c2ccccc12)Cc1ccccc1 4.88%
CN(C)C(CNC(=O)c1cccc(S(=O)(=O)NCc2ccccc2)c1)c1ccco1 (centres undefined) 0.14%
O=C(CC1SC(N2CCCC2)=NC1=O)Nc1ccc(C(=O)NCc2ccc(F)cc2)cc1 (centres undefined) 4.94%
COc1cc(OC)cc(-n2nnnc2SCC(=O)NCc2cccs2)c1 6.88%
O=C(O)CCCCCNS(=O)(=O)/C=C/c1ccccc1 1.37%
CCN(CC(=O)Nc1ccc(NC(C)=O)cc1)C(=O)/C=C/c1c(C)nn(-c2ccc(F)cc2)c1Cl 0.81%
COC(=O)c1ccccc1NC(=S)NC(=O)C1CCCCC1 -4.52%
COC(=O)c1ccccc1NC(=S)NC(=O)C1CC1 0.95%
COc1cc(NCc2ccccc2O)c2ncccc2c1 3.48%
COc1cc(NCCCCC(C)N)c2nccc(C)c2c1 (centres undefined) 9.33%
CCOC(=O)c1ccc(Oc2nc(N(C)C)nc(N3CCOCC3)n2)cc1 -15.9%
CN1CCN(c2nnc(-c3ccc(Cl)cc3)c3ccccc23)CC1 3.71%
Cc1ccc(C)c(/C=N/n2cc(-c3ccccc3)[nH]c2=S)c1 -9.36%
Cc1ccc(-c2cc(-c3ccc(C)o3)nc(N)c2C#N)cc1 27.2%
Cc1ccc(-c2cc(-c3ccc(F)cc3)c(C#N)c(N)n2)o1 18.2%
Cc1ccc(-c2cc(-c3ccc(Cl)cc3)c(C#N)c(N)n2)o1 24.5%
Cc1cc(-c2ccc(Cl)cc2)c(C#N)c(N)n1 -1.08%
Cc1ccc(CNC(=O)c2ccc(CN3CCOCC3)cc2)cc1 32.3%
Cc1[nH]c2ccccc2c1C(=O)NS(=O)(=O)Nc1ccc(Cl)cc1 12.1%
CN(C)S(=O)(=O)c1ccc(C(=O)Nc2nnc(-c3cccs3)o2)cc1 27.3%
O=C(Nc1ccc(N2CCN(C(=O)c3ccc(Cl)cc3)CC2)cc1)c1ccc(Br)o1 10.6% and 6.22%
CCOC(=O)c1c(NC(=O)Cc2cccs2)sc2c1CCCC2 -5.96%
COC(=O)c1c(NC(=O)Cc2cccs2)sc2c1CCCC2 29.5%
